This passage reports outcome and AC50 results from PubChem BioAssay.

Results filed as inconclusive are left out. Activity calls are given as the source filed them. Unless noted, no cut-off is given here; in the data, nearly all actives have AC50 up to about 26 µM.

The nature of the first assay: growth inhibition of DIPG glioma cells, dose response, cell-based, SU-DIPG-XVII, MIPE5.0, CellTiter-Glo, qHTS (AID 1347060).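 For AC50: cells exposed to compound for 48 hours before viability readout.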 Particulars: SU-DIPG-XVII viability, CellTiter-Glo ATP luminescence.
On to `Cc1c(F)cc(C(=O)NC2CC2)cc1-c1ccc(C(=O)NCC(C)(C)C)cn1`, for which the compound was called inactive.
On the same count and under the same terms, under `CONC(=O)Nc1ccc(-c2sc3c(c2CN(C)Cc2ccccc2)c(=O)n(-c2ccccc2)c(=O)n3Cc2c(F)cccc2F)cc1` stands “inactive”.
Turning to `COc1ccc2c(c1)[C@]1(C[C@H]1c1ccc3c(/C=C/c4ccc(CN5C[C@@H](C)O[C@@H](C)C5)cc4)n[nH]c3c1)C(=O)N2`, the AC50 is 4.17 µM (active).
Take `C[C@@H]1O[C@@H](O[C@@H]2\C=C/C=C\C=C/C=C\C[C@H](C)OC(=O)/C=C\[C@H]3O[C@@H]3C[C@H](O)C[C@]3(O)C[C@@H](O)[C@@H](C(=O)O)[C@H](C2)O3)[C@H](O)[C@H](N)[C@@H]1O`: the result was inactive.
Consider `NC(=O)c1nc(F)c[nH]c1=O`, for which the outcome was inactive.
Same read-out and setting: under `CCS(=O)(=O)c1ccc2oc(-c3ccc4ccccc4c3)nc2c1` stands “inactive”; under `CC#Cc1cncc(-c2ccc3c(c2)[C@@]2(N=C(C)C(N)=N2)C2(CCC(OC)CC2)C3)c1` (stereo not given in full), “inactive”.
For `Fc1ccc(-c2csc3ncnc(NCc4ccc5c(c4)OCO5)c23)cc1`, the AC50 was 20.9 µM (active).
Same read-out and setting: under `Cc1noc(-c2ccc(-c3ccc(C4(C(=O)O)CC4)cc3)cc2)c1NC(=O)O[C@H](C)c1ccccc1` stands 23.5 µM (active); under `O=C(CCCCCCNC(=O)c1cnc(N(c2ccccc2)c2ccccc2Cl)nc1)NO`, 8.33 µM (active).
Regarding `COc1ccc(Oc2cc(NCCC(F)(F)F)c3ncc(-c4ccc(C(=O)NC5CC5)c(C)c4)n3n2)c(F)c1F`, the AC50 is 0.059 µM (active).
For the compound `C[C@@H]1CN(CC(=O)N2CC(C)(C)c3ncc(Cc4ccc(F)cc4)cc32)[C@@H](CN2CCOC[C@H]2C)CN1`, the outcome was inactive.
In the case of `COc1ncc(Nc2ncc(C(C)N3CCN(S(C)(=O)=O)CC3)cc2-c2nc(C)nc(N)n2)cc1F` (stereo not given), the AC50 is 0.934 µM (active).
As to `O=S(=O)(c1cccc2c(I)cccc12)N1CCCNCC1`, the call was inactive.
On the same count and under the same terms, under `CNC(=O)[C@H](Cc1c[nH]c2ccccc12)NC(=O)[C@@H](CC(=O)NO)CC(C)C` stands “inactive”; under `CCn1c(=O)c(-c2ccc(-c3cncc(C)n3)cc2Cl)cc2cnc(NCCC3CCN(C)CC3)nc21`, “inactive”; under `O=C(Nc1cccc(C(F)(F)F)c1)Nc1cc(S(=O)(=O)NC2CC2)ccc1-c1ccsc1`, “inactive”.
The same measure, in the same setting: under `CC(C)Cc1ccc([C@@H](C)C(=O)NS(C)(=O)=O)cc1` stands “inactive”.
For the compound `Cc1nc2ccc(-n3ncc(C(=O)c4cc5ccccc5[nH]4)c3N)cc2[nH]1`, the AC50 is 0.468 µM (active).
Turning to `Nc1n[n+]([O-])c2ccccc2[n+]1[O-]`, the compound was classed as inactive.
With `CCn1nc(C2CCN(C(=O)CCO)CC2)nc1-c1cnc(N)c(-c2nnc(C(C)(C)C)o2)n1`, the AC50 was 5.9 µM (active).
On the same count and under the same terms, under `Cn1cnc(-c2cc3nccc(Oc4ccc(NC(=S)NC(=O)Cc5ccccc5)cc4F)c3s2)c1` stands 16.6 µM (active); under `CC(C)Oc1ccc(-c2nc(-c3cccc4c3CC[C@@H]4NCCO)no2)cc1C#N`, 20.9 µM (active); under `CON(C)C(=O)N1N=C(c2cc(F)ccc2F)S[C@@]1(CCCN)c1ccccc1`, 0.00525 µM (active).
Regarding `CCOC(=O)c1ccnc(CNCC(=O)N(CC)CCN(C)C)c1`, the outcome was inactive.
Consider `COc1ccc(Cl)c(Nc2nc3ccccc3nc2NS(=O)(=O)c2cccc(NC(=O)C(C)(C)N)c2)c1`, for which the AC50 is 14.8 µM (active).
Regarding `Cn1cc(-c2ccc3c(c2)CCN3C(=O)Cc2cccc(C(F)(F)F)c2)c2c(N)ncnc21`, the call was inactive.
Same read-out and setting: under `COc1cc(-c2cc(-c3ccc(N4CCNCC4)cc3)cnc2C)cc(OC)c1OC` stands “inactive”.

A further assay is described as follows: growth inhibition of DIPG glioma cells, dose response, cell-based, SU-DIPG-XIII, MIPE5.0, CellTiter-Glo, qHTS (AID 1347064; cut-off not given, nearly all actives have AC50 up to about 23 µM;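 for AC50: cells exposed to compound for 48 hours before the viability read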). Particulars: SU-DIPG-XIII viability, CellTiter-Glo ATP luminescence.
`Cn1cc(-c2nc(N[C@@H]3CCCC[C@@H]3N)c(F)c3c2C(=O)NC3)cn1`: the compound was classed as inactive.
For `Cn1c(=O)c(-c2c(Cl)cccc2Cl)cc2cnc(Nc3cccc(C(=O)O)c3)nc21`, the AC50 was 2.35 µM (active).
Regarding `CCN(c1cc(C#CCN2CCOCC2)cc(C(=O)NCc2c(C)cc(C)[nH]c2=O)c1C)C1CCC(N(C)CCOC)CC1` (stereo not given), the call was inactive.
Still for that read-out and setting: under `CNCCN(C)Cc1cn[nH]c1-c1ccc(OC2CC(OCCC3CCOCC3)C2)cc1` (stereo not given) stands “inactive”; under `Cc1ccc(C2=Nc3ccc(Cl)cc3OC2)cc1`, “inactive”; under `Cc1cccc(-c2[nH]ncc2-c2ccc(F)c(-c3cnn(CCO)c3)c2)n1`, “inactive”.
Consider `Cc1cc2c(F)c(Oc3ncnn4cc(OCC(C)OC(=O)C(C)N)c(C)c34)ccc2[nH]1` (stereo not given), for which the AC50 is 16.6 µM (active).
With `CS(=O)(=O)Nc1cc2occ(NC=O)c(=O)c2cc1Oc1ccccc1`, the call was inactive.
The same measure, in the same setting: under `Cc1c(F)cc(C(=O)NC2CC2)cc1-c1ccc(C(=O)NCC(C)(C)C)cn1` stands “inactive”; under `CONC(=O)Nc1ccc(-c2sc3c(c2CN(C)Cc2ccccc2)c(=O)n(-c2ccccc2)c(=O)n3Cc2c(F)cccc2F)cc1`, “inactive”.
The same measure, in the same setting: under `C[C@@H]1O[C@@H](O[C@@H]2\C=C/C=C\C=C/C=C\C[C@H](C)OC(=O)/C=C\[C@H]3O[C@@H]3C[C@H](O)C[C@]3(O)C[C@@H](O)[C@@H](C(=O)O)[C@H](C2)O3)[C@H](O)[C@H](N)[C@@H]1O` stands “inactive”.
Still for that read-out and setting: under `NC(=O)c1nc(F)c[nH]c1=O` stands “inactive”; under `CCS(=O)(=O)c1ccc2oc(-c3ccc4ccccc4c3)nc2c1`, “inactive”.
As to `CC#Cc1cncc(-c2ccc3c(c2)[C@@]2(N=C(C)C(N)=N2)C2(CCC(OC)CC2)C3)c1` (stereo not given in full), the compound was classed as inactive.
As for `Fc1ccc(-c2csc3ncnc(NCc4ccc5c(c4)OCO5)c23)cc1`, the AC50 was 16.6 µM (active).
Take `O=C(CCCCCCNC(=O)c1cnc(N(c2ccccc2)c2ccccc2Cl)nc1)NO`: the AC50 was 3.72 µM (active).
On to `C[C@@H]1CN(CC(=O)N2CC(C)(C)c3ncc(Cc4ccc(F)cc4)cc32)[C@@H](CN2CCOC[C@H]2C)CN1`, for which the compound was classed as inactive.
Still for that read-out and setting: under `O=S(=O)(c1cccc2c(I)cccc12)N1CCCNCC1` stands “inactive”; under `CNC(=O)[C@H](Cc1c[nH]c2ccccc12)NC(=O)[C@@H](CC(=O)NO)CC(C)C`, “inactive”.
As to `CCn1c(=O)c(-c2ccc(-c3cncc(C)n3)cc2Cl)cc2cnc(NCCC3CCN(C)CC3)nc21`, the compound was classed as inactive.
Same read-out and setting: under `O=C(Nc1cccc(C(F)(F)F)c1)Nc1cc(S(=O)(=O)NC2CC2)ccc1-c1ccsc1` stands “inactive”.
The same measure, in the same setting: under `CC(C)Cc1ccc([C@@H](C)C(=O)NS(C)(=O)=O)cc1` stands “inactive”; under `Nc1n[n+]([O-])c2ccccc2[n+]1[O-]`, “inactive”.
Turning to `Cn1cnc(-c2cc3nccc(Oc4ccc(NC(=S)NC(=O)Cc5ccccc5)cc4F)c3s2)c1`, the AC50 is 18.6 µM (active).
Consider `CCOC(=O)c1ccnc(CNCC(=O)N(CC)CCN(C)C)c1`, for which the compound was classed as inactive.
Same read-out and setting: under `Cn1cc(-c2ccc3c(c2)CCN3C(=O)Cc2cccc(C(F)(F)F)c2)c2c(N)ncnc21` stands “inactive”; under `COc1cc(-c2cc(-c3ccc(N4CCNCC4)cc3)cnc2C)cc(OC)c1OC`, “inactive”.
